From PMC8384837, “Expanding the binding specificity for RNA recognition by a PUF domain”

What was measured:
Assay in all cases: yeast three-hybrid, YBZ-1, SC-Leu-His + 0.5 mM 3-AT, 4 days
Conditions in all cases: tags: N-Gal4 AD-HA kept; label: inside an RPR1-promoter hybrid RNA with tandem MS2 sites; ssRNA
[1] = target: PUM1 PUF domain R4-TPT (Homo sapiens, UniProt Q14671 828-1176, N971T;H972P;Q975T)
Summary of the method: (§1)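 The interaction score is the log change in variant frequency from input to selection. Scores were computed in log2 with a pseudocount of 1 for absent variants, using Illumina sequencing of PCR-amplified repeat regions. The input came from four days on SC-Leu and the selection from four days on SC-Leu-His + 0.5 mM 3-AT. The cells were strain YBZ-1 (LexA–MS2 coat fusion, HIS3 reporter) co-expressing Pumilio-1 PUF domain libraries and matching RNA elements from a centromeric plasmid.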

[2] = target: PUM1 PUF domain R4-GQR (Homo sapiens, UniProt Q14671 828-1176, N971G;H972Q;Q975R)
Summary of the method: as §1

[3] = target: PUM1 PUF domain R2-TFG (Homo sapiens, UniProt Q14671 828-1176, N899T;Y900F;Q903G)
Summary of the method: as §1

[4] = target: PUM1 PUF domain R8-TYN (Homo sapiens, UniProt Q14671 828-1176, N1122T;Q1126N)
Summary of the method: as §1

[5] = target: PUM1 PUF domain R1-SKS (Homo sapiens, UniProt Q14671 828-1176, R864K;Q867S)
Summary of the method: as §1

[6] = target: T1, PUM1 PUF domain R6-AWS (Homo sapiens, UniProt Q14671 828-1176, N1043A;Y1044W;Q1047S)
T1 sequence: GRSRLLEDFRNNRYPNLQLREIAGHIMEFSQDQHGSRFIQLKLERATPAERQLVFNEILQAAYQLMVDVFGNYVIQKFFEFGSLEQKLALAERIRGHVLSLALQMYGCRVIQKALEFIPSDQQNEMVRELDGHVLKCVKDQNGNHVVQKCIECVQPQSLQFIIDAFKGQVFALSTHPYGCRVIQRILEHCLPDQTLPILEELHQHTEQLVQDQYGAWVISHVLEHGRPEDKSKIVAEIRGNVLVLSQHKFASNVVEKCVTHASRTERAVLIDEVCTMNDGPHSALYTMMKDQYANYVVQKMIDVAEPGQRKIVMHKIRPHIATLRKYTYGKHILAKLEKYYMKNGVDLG
Summary of the method: as §1

[7] = target: PUM1 PUF domain R3-DHS (Homo sapiens, UniProt Q14671 828-1176, C935D;R936H;Q939S)
Summary of the method: as §1

[8] = target: PUM1 PUF domain R5-GAR (Homo sapiens, UniProt Q14671 828-1176, C1007G;R1008A;Q1011R)
Summary of the method: as §1

[9] = target: PUM1 PUF domain R8-RYT (Homo sapiens, UniProt Q14671 828-1176, N1122R;Q1126T)
Summary of the method: as §1

[10] = target: PUM1 PUF domain R4-CGC (Homo sapiens, UniProt Q14671 828-1176, N971C;H972G;Q975C)
Summary of the method: as §1

GGCUAGAACUAGUGGAUCCCCCGGCGCCCGGCGGCUCGAGCCCGGGUAAGUGUACAUAGUCUGCAUGCCGCCGGGCGCCAUGCCUGCAGGUCGACUCUAGAAAACAUG
binding signal [1]: 3.15 log2 enrichment (interaction score)
binding signal [2]: 2.32 log2 enrichment (interaction score)

GGCUAGAACUAGUGGAUCCCCCGGCGCCCGGCGGCUCGAGCCCGGGUAAGUGUAAAAAGUCUGCAUGCCGCCGGGCGCCAUGCCUGCAGGUCGACUCUAGAAAACAUG
binding signal [3]: 4.09 log2 enrichment (interaction score)

GGCUAGAACUAGUGGAUCCCCCGGCGCCCGGCGGCUCGAGCCCGGGUAAGCGUAAAUAGUCUGCAUGCCGCCGGGCGCCAUGCCUGCAGGUCGACUCUAGAAAACAUG
binding signal [4]: 2.62 log2 enrichment (interaction score)

GGCUAGAACUAGUGGAUCCCCCGGCGCCCGGCGGCUCGAGCCCGGGUAAGUGUAAAUCGUCUGCAUGCCGCCGGGCGCCAUGCCUGCAGGUCGACUCUAGAAAACAUG
binding signal [5]: 1.17 log2 enrichment (interaction score)

GGCUAGAACUAGUGGAUCCCCCGGCGCCCGGCGGCUCGAGCCCGGGUAAGUGAAAAUAGUCUGCAUGCCGCCGGGCGCCAUGCCUGCAGGUCGACUCUAGAAAACAUG
binding signal [6]: 5.94 log2 enrichment (interaction score)

GGCUAGAACUAGUGGAUCCCCCGGCGCCCGGCGGCUCGAGCCCGGGUAAGUGUAAAUAGUCUGCAUGCCGCCGGGCGCCAUGCCUGCAGGUCGACUCUAGAAAACAUG
binding signal [7]: 3.1 log2 enrichment (interaction score)
binding signal [8]: 1.64 log2 enrichment (interaction score)
binding signal [1]: 2.59 log2 enrichment (interaction score)
binding signal [9]: 2.86 log2 enrichment (interaction score)
binding signal [10]: 3.48 log2 enrichment (interaction score)

GGCUAGAACUAGUGGAUCCCCCGGCGCCCGGCGGCUCGAGCCCGGGUAAGUGUUAAUAGUCUGCAUGCCGCCGGGCGCCAUGCCUGCAGGUCGACUCUAGAAAACAUG
binding signal [8]: 2.98 log2 enrichment (interaction score)

GGCUAGAACUAGUGGAUCCCCCGGCGCCCGGCGGCUCGAGCCCGGGUAAGUGUCAAUAGUCUGCAUGCCGCCGGGCGCCAUGCCUGCAGGUCGACUCUAGAAAACAUG
binding signal [8]: 5.42 log2 enrichment (interaction score)

GGCUAGAACUAGUGGAUCCCCCGGCGCCCGGCGGCUCGAGCCCGGGUAAGUGUAAAUUGUCUGCAUGCCGCCGGGCGCCAUGCCUGCAGGUCGACUCUAGAAAACAUG
binding signal [5]: 2.64 log2 enrichment (interaction score)
